Experimental findings from PubChem BioAssay are described below.

SMILES strings stand for the structures. Where “and” joins values, the source holds several entries; their conditions need not be identical. Equal values may be shown once.

The first assay can be described thus: reversal of MRP1-mediated doxorubicin resistance, pilot screen, H69AR cells, doxorubicin co-treatment (AID 601). Conditions: H69AR cells + 2 uM doxorubicin, CellTiter-Glo, 72 h; measured here: viability with 2 uM doxorubicin; at 10 µM; stronger effect = lower value.
Consider `O=C1CCCN1CCCNc1ncnc2c1[nH]c1ccc(Cl)cc12`, for which the viability worked out at 77.8%.
Turning to `C=CCNS(=O)(=O)c1ccc2nsnc2c1`, the viability was 102%.
On the same count and under the same terms, the same measure for `O=C(O)c1oc2ccccc2c1-n1cccc1`: 97.8%; for `COCCn1c(SCc2csc(-c3ccccc3)n2)nc2ccccc21`: 91.5%; for `Nc1nc2ccccc2n1C(=O)CCc1ccccc1`: 76.1%.
As for `Cc1cccc2cc(CN(CCN3CCCC3)C(=O)NC3CCCCC3)c(=O)[nH]c12`, the viability was 92%.
With `Cc1ccc(-c2noc(CCC(=O)NCCc3ccccc3Cl)n2)cc1`, the viability was 87.7%.
For the compound `COc1ccc2c(c1OC)C(=O)OC2C1c2c(cc3c(c2OC)OCO3)CCN1C` (stereo not given), the viability is 91.6% and 97%.
Same read-out and setting: then `CCOC(=O)CNC(=O)Nc1nnc(-c2ccc(OCC)cc2)o1`, with 90.3%; and `C/C(N)=C(/C#N)C(=O)COC(=O)CCSc1ccccc1`, with 101%.
For `CCOC(=O)C1=C(C)NC(C)=C(C(=O)OCC)C1C(=O)OC1CCOC1=O` (stereo not given), the viability is 91.4%.
Same read-out and setting: the same measure for `CCC1(NC(C)=O)CC2CC1CC2NC(C)=O` (stereo not given): 89.1%; for `CC(C)COc1nc2ccccc2nc1C(C#N)C(=O)NC1CCCCC1` (stereo not given): 105%; for `CCc1cc(C(=O)OC)c(NC(=O)CCC(=O)O)s1`: 89.1%.
The same measure, in the same setting: then `Cc1cccc2cc(CN(CCCO)C(=O)Nc3ccc(Cl)cc3)c(=O)[nH]c12`, with 71.2%; and `O=C(CCN1CCN(C(=O)c2ccco2)CC1)Nc1ccc(F)cc1`, with 90.9%; and `CCC(=NC(C)c1ccccc1)c1c(O)n(C)c(=O)n(C)c1=O` (stereo not given), with 105%.
Regarding `O=C(O)CCCCCNc1nc(=S)[nH]c2ccccc12`, the viability is 79%.
With `CCOC(=O)N1CCN(C(=O)c2ccc3nc4cc(Cl)ccc4c(=O)n3c2)CC1`, the viability was determined as 88.8%.
For the compound `COc1ccc(OC)c(C(=O)CSc2nnc(-c3ccc(OC)c(OC)c3)o2)c1`, the viability worked out at 73.7%.
For the compound `C[C@H](NC(=O)NCc1cccs1)C(=O)O`, the viability stood at 93.5%.
As to `CC1CCN(CC(O)COC2CCC(C(C)(C)C)CC2)CC1` (stereo not given), the viability came out at 71.4%.
In the case of `Cc1cccc(N2CCN(C(=O)Cn3ccc4ccccc4c3=O)CC2)c1C`, the viability was 96.2%.
`Cc1cc(NC(=O)CCC(=O)N(c2cccnc2)C(C(=O)NC2CCCC2)c2ccccc2F)no1` (stereo not given): the viability came to 88.6%.
The same measure, in the same setting: then `Cc1ccc(NC(=O)CCC(=O)O)cc1F`, with 91.8%; and `CC1C=CC(C)C(C(=O)O)C1C(=O)O` (stereo not given), with 98.3%.
For `Cc1ccc(-c2nnn(CC(=O)N(CC3CCCO3)C(C(=O)NC(C)(C)C)c3ccc(F)cc3)n2)o1` (stereo not given), the viability was found to be 97.4%.
Take `CN(C)C(=O)c1ccc(COc2ccccc2Br)o1`: the viability worked out at 77.8%.
On to `CCOC(=O)C1C2C=CC3(CN(c4cccc(Cl)c4)C(=O)C13)O2` (stereo not given), for which the viability worked out at 96.3%.
Still for that read-out and setting: the same measure for `O=C(NCCC1=CCCCC1)C1CCN(C(=O)Nc2ccccc2)CC1`: 95.7%.
Still for that read-out and setting: the same measure for `CCOC(=O)C1CCN(c2c(N(C)Cc3ccco3)c(=O)c2=O)CC1`: 88.9%; for `CCN(CC)CCn1c2ccccc2c2nc(C)sc21`: 100%.
The same measure, in the same setting: the same measure for `COc1cc(C(=O)OCC(=O)N(C)Cc2ccccc2)cc(OC)c1OC`: 97.4%; for `COc1ccc(C)cc1NC(=O)COCC(=O)O`: 95.2%; for `Cc1c(C(=O)O)sc2ncn(C)c(=O)c12`: 91.7%.
`O=C(COC(=O)C1=COCCO1)Nc1ccccc1Oc1ccccc1`: the viability was 88.3%.
Still for that read-out and setting: then `O=C(Nc1cccc2ccccc12)c1cnccn1`, with 82.5%; and `CCOC(=O)c1cccnc1SCC(=O)NC(C)CC` (stereo not given), with 92.3%; and `CCOc1nc2ccccc2nc1NS(=O)(=O)c1ccccc1`, with 88%.
For the compound `Cc1cc(N2C(=O)C3C4C=CC(C4)C3C2=O)ccc1Br` (stereo not given), the viability came out at 89.3%.

Still in this assay, the particulars now being: H69AR cells, CellTiter-Glo, 72 h; compound alone cytotoxicity; at 10 µM.
For `O=C1CCCN1CCCNc1ncnc2c1[nH]c1ccc(Cl)cc12`, the viability came to 80.9%.
As for `C=CCNS(=O)(=O)c1ccc2nsnc2c1`, the viability is 100%.
Regarding `O=C(O)c1oc2ccccc2c1-n1cccc1`, the viability stood at 96.8%.
As for `COCCn1c(SCc2csc(-c3ccccc3)n2)nc2ccccc21`, the viability was 88.5%.
As to `Nc1nc2ccccc2n1C(=O)CCc1ccccc1`, the viability was found to be 48.4%.
Same read-out and setting: then `Cc1cccc2cc(CN(CCN3CCCC3)C(=O)NC3CCCCC3)c(=O)[nH]c12`, with 91%.
On the same count and under the same terms, then `Cc1ccc(-c2noc(CCC(=O)NCCc3ccccc3Cl)n2)cc1`, with 99.6%; and `COc1ccc2c(c1OC)C(=O)OC2C1c2c(cc3c(c2OC)OCO3)CCN1C` (stereo not given), with 51.7% and 73.8%; and `CCOC(=O)CNC(=O)Nc1nnc(-c2ccc(OCC)cc2)o1`, with 98.3%.
On to `C/C(N)=C(/C#N)C(=O)COC(=O)CCSc1ccccc1`, for which the viability was 101%.
As to `CCOC(=O)C1=C(C)NC(C)=C(C(=O)OCC)C1C(=O)OC1CCOC1=O` (stereo not given), the viability amounted to 93.8%.
For the compound `CCC1(NC(C)=O)CC2CC1CC2NC(C)=O` (stereo not given), the viability stood at 100%.
Turning to `CC(C)COc1nc2ccccc2nc1C(C#N)C(=O)NC1CCCCC1` (stereo not given), the viability is 84.9%.
On to `CCc1cc(C(=O)OC)c(NC(=O)CCC(=O)O)s1`, for which the viability came to 107%.
Consider `Cc1cccc2cc(CN(CCCO)C(=O)Nc3ccc(Cl)cc3)c(=O)[nH]c12`, for which the viability came out at 77.1%.
Same read-out and setting: then `O=C(CCN1CCN(C(=O)c2ccco2)CC1)Nc1ccc(F)cc1`, with 97%; and `CCC(=NC(C)c1ccccc1)c1c(O)n(C)c(=O)n(C)c1=O` (stereo not given), with 90.7%.
Consider `O=C(O)CCCCCNc1nc(=S)[nH]c2ccccc12`, for which the viability turned out to be 89.3%.
`CCOC(=O)N1CCN(C(=O)c2ccc3nc4cc(Cl)ccc4c(=O)n3c2)CC1`: the viability is 91.1%.
Take `COc1ccc(OC)c(C(=O)CSc2nnc(-c3ccc(OC)c(OC)c3)o2)c1`: the viability was 74.5%.
Regarding `C[C@H](NC(=O)NCc1cccs1)C(=O)O`, the viability was 93.6%.
With `CC1CCN(CC(O)COC2CCC(C(C)(C)C)CC2)CC1` (stereo not given), the viability was 74.5%.
As to `Cc1cccc(N2CCN(C(=O)Cn3ccc4ccccc4c3=O)CC2)c1C`, the viability is 95%.
On to `Cc1cc(NC(=O)CCC(=O)N(c2cccnc2)C(C(=O)NC2CCCC2)c2ccccc2F)no1` (stereo not given), for which the viability worked out at 93.3%.
Still for that read-out and setting: then `Cc1ccc(NC(=O)CCC(=O)O)cc1F`, with 104%; and `CC1C=CC(C)C(C(=O)O)C1C(=O)O` (stereo not given), with 93%; and `Cc1ccc(-c2nnn(CC(=O)N(CC3CCCO3)C(C(=O)NC(C)(C)C)c3ccc(F)cc3)n2)o1` (stereo not given), with 101%.
The same measure, in the same setting: the same measure for `CN(C)C(=O)c1ccc(COc2ccccc2Br)o1`: 90.7%.
`CCOC(=O)C1C2C=CC3(CN(c4cccc(Cl)c4)C(=O)C13)O2` (stereo not given): the viability worked out at 97.5%.
Take `O=C(NCCC1=CCCCC1)C1CCN(C(=O)Nc2ccccc2)CC1`: the viability came out at 101%.
As for `CCOC(=O)C1CCN(c2c(N(C)Cc3ccco3)c(=O)c2=O)CC1`, the viability was found to be 104%.
For the compound `CCN(CC)CCn1c2ccccc2c2nc(C)sc21`, the viability was 92.6%.
As to `COc1cc(C(=O)OCC(=O)N(C)Cc2ccccc2)cc(OC)c1OC`, the viability came to 94.8%.
On to `COc1ccc(C)cc1NC(=O)COCC(=O)O`, for which the viability was determined as 103%.
Turning to `Cc1c(C(=O)O)sc2ncn(C)c(=O)c12`, the viability came to 103%.
As for `O=C(COC(=O)C1=COCCO1)Nc1ccccc1Oc1ccccc1`, the viability was 93.8%.
In the case of `O=C(Nc1cccc2ccccc12)c1cnccn1`, the viability is 95%.
The same measure, in the same setting: the same measure for `CCOC(=O)c1cccnc1SCC(=O)NC(C)CC` (stereo not given): 102%.
As to `CCOc1nc2ccccc2nc1NS(=O)(=O)c1ccccc1`, the viability came out at 88.5%.
Same read-out and setting: then `Cc1cc(N2C(=O)C3C4C=CC(C4)C3C2=O)ccc1Br` (stereo not given), with 101%.

By viability is commonly meant a read-out of living cells in per cent, often relative to untreated cells.
